Data published in PubChem BioAssay (NCI).
This is part of a sample that, as a whole, favours compounds with a hit. Of some 83,000 tested, about 20% had one in any assay.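 Values shown are percent growth following 48 h exposure of cells in 96-well plates to a single concentration of compound; below 10 was considered active.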 A number with no mark means an inactive call. Active and inactive are the calls of the source.

What follows are compounds tested on MDA-MB-468 breast (assay: NCI-60 one-dose screen, 48 h (100 = growth as untreated, 0 = no growth, -100 = all killed)). Conditions: 10 µM unless noted.

Row | Compound | growth
1 | Cc1cc(C(C)(C)CC(C)(C)C)ccc1OCCOCC[N+](C)(C)Cc1ccccc1 | -82.5% (active)
2 | O=C1NC(=O)c2cc([N+](=O)[O-])cc3cccc1c23 | 91%
3 | CC(=O)/C(Cc1ccccc1)=N/O | 99.1%
4 | CCOC(=O)NNC(=S)Nc1ccccc1 | 97.7%
5 | NC(=NCCCOc1ccc(F)cc1)Nc1ccc(I)cc1 | 27.8%
6 | COc1cccc(/C=C/C(=O)c2ccc(NC(=O)COc3cccc4cccnc34)cc2)c1 | 90.9%
7 | C=C(C)[C@@H]1CC[C@]2(C(=O)n3ccnc3)CC[C@]3(C)[C@H](CC[C@@H]4[C@@]5(C)CCCNC(C)(C)[C@@H]5CC[C@]43C)[C@@H]12 | -11.1% (active)
8 | N#Cc1c(-c2ccccc2)nc(SCC(=O)Nc2nc(-c3ccc(Cl)cc3)cs2)[nH]c1=O | 85.7%
9 | Brc1ccc(Cn2nnnc2-c2ccn(-c3ccccc3)n2)cc1 | 71.5%
10 | Oc1c(Br)cc(Br)c2ccc(Cn3cc(-c4ccccc4C(F)(F)F)nn3)nc12 | 72.4%
11 | CS(=O)(=O)Nc1cccc(C(=O)NCc2ccc(N3CCOCC3)cc2)c1 | 93%
12 | Cc1ccc(Cc2cnc(NC(=O)c3cc(C)oc3C)s2)cc1 | 31.5%
13 | CCN(C(=O)CN1CCN(c2cc3c(cc2F)c(=O)c(C(=O)O)cn3CC)CC1)c1nc(-c2ccccc2)cs1 | -7.7% (active)
14 | NC(=NCCCOc1ccc(F)cc1)Nc1ccc(Cl)c(Cl)c1 | 41%
15 | CC(=O)O[C@H]1CC[C@]2(C)[C@H]3CC=C4[C@@H]5CC(C)(C)CC[C@]5(C(=O)NCCNCCNCCN)CC[C@@]4(C)[C@]3(C)CC[C@H]2C1(C)C | -14.5% (active)
16 | c1ccc2cc(Cn3c(-c4cccc5ccccc45)[n+](Cc4ccc5ccccc5c4)c4c5ccccc5c5ccccc5c43)ccc2c1 | -71.4% (active)
17 | CN1CCN(c2cc(F)c(NC3=C(Cl)C(=O)c4ncccc4C3=O)c(F)c2)CC1 | -73.9% (active)
18 | CC(=O)Nc1ccc(NC(=O)Nc2cccc(-c3nc(-c4ccc(NC(=O)c5cccs5)cc4Cl)no3)c2)cc1C(F)(F)F | -77.7% (active)
19 | CCn1c2ccc(O)cc2c2c(C)c3c[n+](C(C)C)ccc3c(C)c21 | -19.7% (active)
20 | NC(N)=Nc1ccc(Oc2cccc(NC(N)=Nc3ccc(Cl)c(C(F)(F)F)c3)c2)cc1 | 10.1%

Row | Compound | growth
21 | COc1cc(NCC(O)CN(CC(C)C)C2CCCC2)c2ncccc2c1 (stereo not given) | -13.4% (active)
22 | NC(=O)c1c(NC(=O)c2ccc(F)cc2F)sc2c1CCC(=O)C2 | 81.7%
23 | CCS(=O)(=O)OCCO[C@H]1Cc2cc3ccc(=O)oc3cc2OC1(C)C | 97.9%
24 | CCn1c2ccccc2c2cc(-n3nncc3-c3ccccc3)ccc21 | 46.4%
25 | COc1ccc(C2CC(n3ccnc3)c3cc(OC)c(OC)c(OC)c32)cc1O (stereo not given) | 78.6%
26 | CN(C)c1ncc(-c2ccc(C(F)(F)F)cc2)c(NC2CCCCCC2)n1 | 29.5%
27 | O=C1CCC(C(=O)N/N=C/c2ccc([N+](=O)[O-])cc2)N1 (stereo not given) | 110%
28 | CCOC(=O)CC[C@H](NC(=O)c1ccc(N(C)Cc2cnc3nc(N)nc(N)c3n2)c2ccccc12)C(=O)OCC | 27.1%
29 | OCc1cccc(F)c1 | 68.9%
30 | COc1cc([C@@H]2c3cc4c(cc3C(OC3O[C@@H]5COC(C)O[C@H]5[C@H](O)[C@H]3O)C3COC(=O)[C@@H]32)OCO4)cc(OC)c1O (stereo not given in full) | -31% (active)
31 | O=C(Nc1ccccc1F)Nc1ccccc1Cl | 76%
32 | Cc1c(C)c2c(c(C)c1OCC(=O)O)CC[C@@](C)(CCC[C@@H](C)CCC[C@@H](C)CCCC(C)C)O2 | 0.25% [50 µM] (active)
33 | c1ccc2cc(Cn3c[n+](Cc4ccc5ccccc5c4)c4ccccc43)ccc2c1 | -21% (active)
34 | COC(=O)c1ccccc1C(=O)c1c(C)cc(C)cc1C | 103%
35 | Cc1c(Cl)cccc1NC(=O)CCCl | 108%
36 | COc1cc2c(c(OC)c1OC)C(=O)CC(c1cccc(NC(=O)c3ccc(C#N)cc3)c1)O2 (stereo not given) | 48.8%
37 | N#CC(C#N)N=Nc1ccc(Cl)cc1 | -17.6% (active)
38 | O=c1cc(Cl)[nH]c(=O)[nH]1 | 101%
39 | O=C1Nc2ccc(Br)cc2/C1=N\c1nnc(-c2ccc(Cl)cc2)o1 | 51.8%
40 | CC(=O)OCC1SC(OC(C)=O)C(NC(=O)/C=C/CCl)C(OC(C)=O)C1OC(C)=O (stereo not given) | 98.5%
